# Data as given in article PMC5540273 (PLoS ONE, 2017).
# Tests used:
# Conditions in all cases: concentration: 1 μM, replicates: in singlicate; n = 1
# [1] = system: T1, RSK1(Kin.Dom.1-N-terminal)
# T1 construct: gene RPS6KA1
# [2] = system: T2, RSK1(Kin.Dom.2-C-terminal)
# T2 construct: gene RPS6KA1
# [3] = system: T3, RSK2(Kin.Dom.1-N-terminal)
# T3 construct: gene RPS6KA3
# [4] = system: T4, RSK2(Kin.Dom.2-C-terminal)
# T4 construct: gene RPS6KA3
# [5] = system: T5, RSK3(Kin.Dom.1-N-terminal)
# T5 construct: gene RPS6KA2
# [6] = system: T6, RSK3(Kin.Dom.2-C-terminal)
# T6 construct: gene RPS6KA2
# [7] = system: T7, RSK4(Kin.Dom.1-N-terminal)
# T7 construct: gene RPS6KA6
# [8] = system: T8, RSK4(Kin.Dom.2-C-terminal)
# T8 construct: gene RPS6KA6
# S6K1 = system: S6K1
# SBK1 = system: SBK1
# 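Further: KINOMEscan kinase panel screen.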
SMILES,%Inh [1],%Inh [2],%Inh [3],%Inh [4],%Inh [5],%Inh [6],%Inh [7],%Inh [8],%Inh (S6K1),%Inh (SBK1)
COC(=O)c1c(-c2ccccc2)c2cc(C)ccc2c(=O)n1Cc1ccccc1,0%,20%,0%,0%,15%,15%,0%,22%,0%,0%
Nc1ncnc2c1ncn2-c1cccc(F)c1 [SKF-97560],31%,0%,23%,0%,9%,0%,21%,0%,36%,25%
Cl.NS(=O)(=O)c1cccc(Nc2cc(-c3ccc(F)cc3)n[nH]2)c1 [GW824645],0%,0%,35%,0%,0%,0%,15%,0%,0%,0%
CCc1ccc(-c2ccc3c(c2)-c2nn(C)cc2S(=O)(=O)N3C)cc1,2%,41%,15%,63%,10%,32%,0%,21%,22%,0%
Cc1ccc(-c2ccc3c(ccc4sc5c(c43)NC[C@@H](C)N=C5N(C)C)n2)cn1,0%,0%,0%,0%,0%,0%,0%,0%,0%,0%
CCCNC(=O)Nc1ccc(Oc2ncnc3ccn(C)c23)cc1,14%,13%,27%,0%,0%,5%,25%,0%,0%,20%
COC(=O)c1c(-c2ccccc2)c2cc(Br)ccc2c(=O)n1Cc1ccc(S(C)(=O)=O)cc1,3%,14%,0%,9%,14%,0%,24%,6%,0%,5%
COc1cc(OC)cc(-c2cc3cnc(N)nc3nc2NC(=O)NC(C)(C)C)c1,23%,0%,0%,0%,0%,0%,0%,0%,0%,0%
Cc1cc(Nc2nc(-c3cccc(C)n3)nc3ccccc23)ccn1 [GW872411],23%,0%,24%,0%,0%,7%,0%,0%,7%,0%
COc1cccc(-n2cnc3c(N)ncnc32)c1 [SKF-97416],8%,13%,39%,34%,0%,8%,40%,7%,1%,29%
CCS(=O)c1ccc(-c2coc3ccc(-c4nnc(C)o4)cc23)cc1 (centres unmarked),0%,18%,5%,0%,3%,11%,18%,6%,8%,0%
COc1cc2ncn(-c3cc(OCCCc4ccccc4)c(C(N)=O)s3)c2cc1OC [GSK205189],2%,10%,7%,2%,0%,0%,12%,18%,0%,0%
CCn1c(-c2nonc2N)nc2ccccc21 [SB-693162/GW549034],6%,4%,41%,3%,4%,19%,48%,15%,43%,22%
Nc1n[nH]c2ncc(-c3ccccc3)cc12 [SB-517081],25%,0%,10%,0%,7%,0%,0%,36%,8%,8%
COc1cc(Nc2nccc(N3CCC(NC(=O)C4COc5ccccc5O4)C3)n2)cc(OC)c1OC (centres unmarked) [GSK1379761],3%,4%,0%,24%,0%,12%,0%,2%,0%,20%
O=C(NCCNc1ccnc(Nc2ccc(F)cc2)n1)Nc1ccc2c(c1)OCO2 [GSK1379882],15%,22%,14%,30%,0%,0%,0%,12%,0%,6%
CCc1nc(-c2cccc(C)c2)c(-c2ccncc2)s1,0%,91.2%,0%,0%,11%,10%,0%,94.6%,0%,0%
